Assay [1] has as its target Bromodomain-containing protein 4 (Homo sapiens) (UniProt O60885). The conditions noted are these: Compound concentration 20.0 uM, Protein concentration 2.0 uM, Result type QC Liability.
Assay [2] has as its target T1, Transcription intermediary factor 1-alpha (Homo sapiens) (UniProt O15164).
T1 sequence (whole entry): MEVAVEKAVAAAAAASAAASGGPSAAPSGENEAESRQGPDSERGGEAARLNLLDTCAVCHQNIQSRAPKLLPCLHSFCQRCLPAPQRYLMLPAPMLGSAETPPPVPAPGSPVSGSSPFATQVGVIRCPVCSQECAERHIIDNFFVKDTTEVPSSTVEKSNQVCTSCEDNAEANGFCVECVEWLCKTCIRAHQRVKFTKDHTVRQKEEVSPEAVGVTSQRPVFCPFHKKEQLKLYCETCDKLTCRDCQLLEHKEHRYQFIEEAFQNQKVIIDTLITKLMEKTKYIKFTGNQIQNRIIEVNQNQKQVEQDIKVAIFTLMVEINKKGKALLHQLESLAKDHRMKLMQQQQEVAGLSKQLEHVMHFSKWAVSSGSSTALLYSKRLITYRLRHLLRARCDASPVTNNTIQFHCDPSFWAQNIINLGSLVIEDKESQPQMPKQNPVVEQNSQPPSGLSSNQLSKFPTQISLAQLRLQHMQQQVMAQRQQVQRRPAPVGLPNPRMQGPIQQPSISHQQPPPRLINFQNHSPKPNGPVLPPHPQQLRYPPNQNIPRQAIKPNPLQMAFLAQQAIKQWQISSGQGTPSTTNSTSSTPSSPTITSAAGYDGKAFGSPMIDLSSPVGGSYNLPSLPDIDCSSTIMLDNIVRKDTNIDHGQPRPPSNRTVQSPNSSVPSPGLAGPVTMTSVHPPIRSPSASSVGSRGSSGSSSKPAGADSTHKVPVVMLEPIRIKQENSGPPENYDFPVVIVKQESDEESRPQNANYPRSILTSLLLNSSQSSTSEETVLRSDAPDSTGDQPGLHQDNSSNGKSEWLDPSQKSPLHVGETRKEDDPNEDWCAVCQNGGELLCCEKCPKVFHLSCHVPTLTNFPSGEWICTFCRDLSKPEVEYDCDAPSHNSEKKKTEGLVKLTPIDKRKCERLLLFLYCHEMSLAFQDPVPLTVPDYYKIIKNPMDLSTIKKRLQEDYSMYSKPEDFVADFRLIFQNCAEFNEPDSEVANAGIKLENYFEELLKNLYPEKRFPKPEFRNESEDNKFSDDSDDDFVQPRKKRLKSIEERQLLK
The conditions noted are these: Compound concentration 20.0 uM, Protein concentration 2.0 uM, Result type QC Liability.

Usually ΔTm stands for the shift of the melting midpoint relative to a reference.

“And” between values parts separate entries of the source, which are not always exact repeats. Equal values may be shown once.

As for `CS(=O)(=O)NC(=O)CCC/C=C\C[C@H]1C(=O)C[C@@H](O)[C@@H]1/C=C/[C@@H](O)COc1ccccc1`, the ΔTm in assay [1] was -2 °C; in assay [2], -0.45 °C.
Taken in the same sequence, the figures for `CC(=O)N1CCC(c2ccc(C(=O)NC(=N)N)cc2C(F)(F)F)CC1` were -0.62 °C and 0.53 °C.
On the same counts, the results for `O=C(O)[C@]1(Cc2cccc(Nc3nccs3)n2)CC[C@@H](Oc2cccc(Cl)c2F)CC1` are 0 °C and -1.24 °C.
With `CCN1C(=O)/C(=C(\NC2CCN(C)CC2)c2ccc3c(c2)OCO3)c2cc(C(C)=O)ccc21`, the values for the thermal shift (ΔTm) in assay [1] and in assay [2] were -12 °C and 0.3 °C, respectively.
For `COc1c(OCCCN2CCOCC2)ccc2c1N=C(NC(=O)c1cnc(N)nc1)N1CCN=C21`, the ΔTm was -0.74 °C in assay [1] and -2.86 °C in assay [2].
Taken in the same sequence, the figures for `CC(=O)c1ccc2c(c1)/C(=C(/Nc1cccc(C#N)c1)c1ccc3c(c1)OCCO3)C(=O)N2` were -1.21 °C and -2.47 °C.
On the same counts, the results for `C[C@@H](COCCC(=O)N1CCN(c2ncc(C(F)(F)F)cn2)CC1)Nc1cn[nH]c(=O)c1C(F)(F)F` are -1.99 °C and -0.95 °C.
In the case of `NC(=O)c1sc2nc(N3CCC(NC[C@H](O)c4ccccn4)CC3)cc(C(F)(F)F)c2c1N`, the ΔTm in assay [1] was -3.3 °C; in assay [2] it was -3.39 °C.
On the same counts, the results for `Cn1nc(-c2ccc(C(N)=O)cc2)c2ccccc2c1=O` are 0.79 °C and 0.31 °C.
Consider `CC(C)(O)[C@H](F)CN1Cc2cc(NC(=O)c3cnn4cccnc34)c(N3CCOCC3)cc2C1=O`, for which the ΔTm in assay [1] is -0.35 °C; in assay [2] it was -2.63 °C.
Take `CNc1nc(Nc2ccc(C(=O)N3CCOCC3)cc2OC)ncc1Cl`: the ΔTm in assay [1] is -0.71 °C; in assay [2], -2.04 °C.
Taken in the same sequence, the figures for `N=C(N)NCCC[C@@H](NC(=O)C(c1ccccc1)c1ccccc1)C(=O)NCc1ccc(CNC(N)=O)cc1` were 0.42 °C and 0.26 °C.
For `CCNC1=N[C@@H]2[C@@H](O)[C@H](O)[C@@H](CO)O[C@@H]2S1`, the values for the ΔTm in assay [1] and in assay [2] were -1.49 °C and -2.58 °C, respectively.
For the compound `O=C(NCc1ccc(F)cc1)C1CCN(S(=O)(=O)c2cc(Cl)cc(Cl)c2)CC1`, the ΔTm was -0.4 °C in assay [1] and 0.44 °C in assay [2].
Taken in the same sequence, the figures for `Cc1cnc(Nc2ccc(C(=O)N3CCN(C)CC3)cc2)nc1N[C@@H]1CCC[C@@H]1C(N)=O` were -1.32 °C and -3.2 °C.
As to `CNC(=O)c1c(F)cccc1Nc1nc(Nc2cc3c(cc2OC)CCN3C(=O)CN(C)C)nc2[nH]ccc12`, the ΔTm in assay [1] is -1.02 °C; in assay [2], -1.89 °C.
On to `C[C@@]1(Cc2ccc(C#N)cc2)C(=O)N(c2cc(Cl)cc(Cl)c2)c2ncc(C(=O)NC3(c4nc(C5CCC5)no4)CC3)n21`, for which the ΔTm in assay [1] was found to be 10.3 °C; in assay [2], 0.39 °C.
Taken in the same sequence, the figures for `Cc1cc(C2CCCNC2)ccc1Nc1ncc(Br)c(NCc2cccc3c2C(C)(C)C(=O)N3)n1` (stereo not drawn) were -4.96 °C and -2.52 °C.
Taken in the same sequence, the figures for `Cc1cc(SCc2sc(-c3ccc(C(F)(F)F)cc3)nc2C)ccc1OCC(=O)O` were -3.91 °C and -2.79 °C.
Regarding `CNC(=O)c1nnc(NC(=O)C2CC2)cc1Nc1cccc(-c2ncn(C)n2)c1OC`, the ΔTm is -2.45 °C in assay [1] and -4.06 °C in assay [2].
Consider `Cc1csc(-c2nnc(Nc3ccc(Oc4ncccc4-c4ccnc(N)n4)cc3)c3ccccc23)c1`, for which the ΔTm in assay [1] is 11.5 °C; in assay [2], -1.04 °C.
`CCN1CCN(Cc2ccc(Nc3ncc(F)c(-c4cc(F)c5nc(C)n(C(C)C)c5c4)n3)nc2)CC1`: the ΔTm in assay [1] is -1.43 °C; in assay [2], -2.28 °C.
On the same counts, the results for `N=C(N)Nc1cc(C2CCNCC2)cc(C(F)(F)F)c1` are -0.1 °C and 0.35 °C.
On the same counts, the results for `COc1ccccc1N1CCN(c2ncnc3c2cnn3-c2ccccc2)CC1` are 0.01 °C and 0.1 °C.
Regarding `Cc1cc2c(cc(C(=O)N[C@H](CO)c3ccc(S(=O)(=O)CC(=O)O)cc3)n2C)c(Cl)c1Cl`, the ΔTm in assay [1] is 2.14 °C; in assay [2] it was -0.18 °C.
Turning to `COCCNC1CCC(Nc2cc(-c3csc(NCC4(C#N)CCOCC4)n3)c(Cl)cn2)CC1` (stereo not drawn), the ΔTm in assay [1] is -0.18 °C; in assay [2] it was -2.77 °C.
As to `CC(=O)c1c(C)c2cnc(Nc3ccc(N4CCNCC4)cn3)nc2n(C2CCCC2)c1=O`, the ΔTm in assay [1] was -1.52 °C and 0.07 °C; in assay [2], -1.97 °C and -2.09 °C.
On to `N#C/C(=C\c1ccc(O)c(O)c1)C(=O)OCCc1cccs1`, for which the ΔTm in assay [1] is -0.61 °C; in assay [2], 0.49 °C.
Taken in the same sequence, the figures for `COc1cc2nc(C)nc(NC3(c4ccccc4)CC3)c2cc1OC` were -0.74 °C and 0.43 °C.
On to `Cc1cc(=O)oc2cc(NC(=O)[C@H](Cc3ccc(I)cc3)NC(=O)[C@H]3N[C@@H]4CC[C@H]3C4)ccc12`, for which the ΔTm was -0.26 °C in assay [1] and 0.3 °C in assay [2].
Taken in the same sequence, the figures for `CSc1ccc(C(=O)/C=C/c2cc(C)c(OC(C)(C)C(=O)O)c(C)c2)cc1` were -3.49 °C and -3.46 °C.
On the same counts, the results for `CC1(C)CCN(C(=O)C2CN(c3c4c(nc5ccnn35)CCNCC4)C2)C1` are -0.32 °C and 0.23 °C.
On the same counts, the results for `Cc1ncsc1-c1ccc(CNC(=O)[C@@H]2C[C@@H](O)CN2C(=O)[C@@H](NC(=O)C2(F)CC2)C(C)(C)C)c(OCCOc2ccc(CN3CCN(c4cc(-c5ccccc5O)nnc4N)CC3)cc2)c1` are 13.5 °C and 0 °C.
Turning to `C[C@H](CCC(=O)O)[C@H]1CC[C@H]2[C@@H]3[C@H](O)C[C@@H]4C[C@H](O)CC[C@]4(C)[C@H]3C[C@H](O)[C@]12C`, the ΔTm in assay [1] is -2.7 °C; in assay [2] it was -2.48 °C.

Values taken from ChEMBL document CHEMBL5308504, “Tm Shift (DSF) assay results for EUbOPEN Chemogenomics Library” (2023).
